From ChEMBL document CHEMBL1961873, “Compounds: GSK PKIS; Assays: Nanosyn kinase panel” (2012)

What was measured:
[1] = biological target: Rho-associated protein kinase 1 (Homo sapiens) (UniProt Q13464); settings: at 1 µM;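 note: reported values are mean percent inhibition of ROCK1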
[2] = biological target: Rho-associated protein kinase 2 (Homo sapiens) (UniProt O75116); settings: at 0.1 µM
[3] = biological target: Rho-associated protein kinase 2 (Homo sapiens) (UniProt O75116); settings: at 1 µM
[4] = biological target: Ribosomal protein S6 kinase alpha-1 (Homo sapiens) (UniProt Q15418); settings: at 0.1 µM
[5] = biological target: Ribosomal protein S6 kinase alpha-1 (Homo sapiens) (UniProt Q15418); settings: at 1 µM
[6] = biological target: Ribosomal protein S6 kinase alpha-3 (Homo sapiens) (UniProt P51812); settings: at 0.1 µM
[7] = biological target: Ribosomal protein S6 kinase alpha-3 (Homo sapiens) (UniProt P51812); settings: at 1 µM
[8] = biological target: Ribosomal protein S6 kinase alpha-2 (Homo sapiens) (UniProt Q15349); settings: at 0.1 µM
[9] = biological target: Ribosomal protein S6 kinase alpha-2 (Homo sapiens) (UniProt Q15349); settings: at 1 µM
[10] = biological target: Ribosomal protein S6 kinase alpha-6 (Homo sapiens) (UniProt Q9UK32); settings: at 0.1 µM;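 note: reported value is the mean inhibition of RSK4, from the GSK PKIS kinase inhibitor screen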

Chain of Rho-associated protein kinase 1 (Homo sapiens) (Q13464 2-1354 limits assumed): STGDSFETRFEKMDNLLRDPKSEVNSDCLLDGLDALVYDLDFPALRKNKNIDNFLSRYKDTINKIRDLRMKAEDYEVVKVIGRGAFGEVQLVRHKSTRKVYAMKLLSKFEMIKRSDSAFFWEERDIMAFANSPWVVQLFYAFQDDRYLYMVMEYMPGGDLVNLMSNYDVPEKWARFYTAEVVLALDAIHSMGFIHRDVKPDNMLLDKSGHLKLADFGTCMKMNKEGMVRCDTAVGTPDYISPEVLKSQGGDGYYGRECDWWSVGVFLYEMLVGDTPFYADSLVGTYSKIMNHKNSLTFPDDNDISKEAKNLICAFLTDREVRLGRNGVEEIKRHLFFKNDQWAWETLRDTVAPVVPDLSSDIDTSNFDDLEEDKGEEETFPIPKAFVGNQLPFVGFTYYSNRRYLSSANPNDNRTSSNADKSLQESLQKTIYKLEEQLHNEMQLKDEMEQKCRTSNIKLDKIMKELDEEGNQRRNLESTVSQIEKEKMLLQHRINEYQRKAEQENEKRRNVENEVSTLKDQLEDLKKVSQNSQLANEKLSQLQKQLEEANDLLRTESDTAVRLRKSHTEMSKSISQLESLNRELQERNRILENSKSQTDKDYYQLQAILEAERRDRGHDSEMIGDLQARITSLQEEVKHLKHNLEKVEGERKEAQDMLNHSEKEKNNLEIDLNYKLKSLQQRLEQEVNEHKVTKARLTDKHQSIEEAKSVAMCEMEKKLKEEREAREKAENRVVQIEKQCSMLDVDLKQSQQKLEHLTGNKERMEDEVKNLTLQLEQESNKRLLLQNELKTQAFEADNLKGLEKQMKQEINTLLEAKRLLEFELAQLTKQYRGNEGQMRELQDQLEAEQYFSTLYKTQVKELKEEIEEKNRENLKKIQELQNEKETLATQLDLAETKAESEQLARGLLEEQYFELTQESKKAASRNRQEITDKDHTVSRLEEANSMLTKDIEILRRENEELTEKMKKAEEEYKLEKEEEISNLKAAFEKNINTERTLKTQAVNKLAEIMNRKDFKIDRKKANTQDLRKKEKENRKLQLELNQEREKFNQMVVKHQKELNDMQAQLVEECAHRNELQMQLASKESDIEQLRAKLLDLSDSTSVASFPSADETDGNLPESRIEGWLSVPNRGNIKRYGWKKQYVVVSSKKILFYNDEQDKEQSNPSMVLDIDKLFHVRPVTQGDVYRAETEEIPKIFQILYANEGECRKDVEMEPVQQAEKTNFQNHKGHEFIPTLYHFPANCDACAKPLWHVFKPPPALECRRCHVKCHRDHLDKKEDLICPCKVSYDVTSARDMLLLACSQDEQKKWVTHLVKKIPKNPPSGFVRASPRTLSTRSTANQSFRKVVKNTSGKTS
Chain of Rho-associated protein kinase 2 (Homo sapiens) (O75116 whole entry, looked up): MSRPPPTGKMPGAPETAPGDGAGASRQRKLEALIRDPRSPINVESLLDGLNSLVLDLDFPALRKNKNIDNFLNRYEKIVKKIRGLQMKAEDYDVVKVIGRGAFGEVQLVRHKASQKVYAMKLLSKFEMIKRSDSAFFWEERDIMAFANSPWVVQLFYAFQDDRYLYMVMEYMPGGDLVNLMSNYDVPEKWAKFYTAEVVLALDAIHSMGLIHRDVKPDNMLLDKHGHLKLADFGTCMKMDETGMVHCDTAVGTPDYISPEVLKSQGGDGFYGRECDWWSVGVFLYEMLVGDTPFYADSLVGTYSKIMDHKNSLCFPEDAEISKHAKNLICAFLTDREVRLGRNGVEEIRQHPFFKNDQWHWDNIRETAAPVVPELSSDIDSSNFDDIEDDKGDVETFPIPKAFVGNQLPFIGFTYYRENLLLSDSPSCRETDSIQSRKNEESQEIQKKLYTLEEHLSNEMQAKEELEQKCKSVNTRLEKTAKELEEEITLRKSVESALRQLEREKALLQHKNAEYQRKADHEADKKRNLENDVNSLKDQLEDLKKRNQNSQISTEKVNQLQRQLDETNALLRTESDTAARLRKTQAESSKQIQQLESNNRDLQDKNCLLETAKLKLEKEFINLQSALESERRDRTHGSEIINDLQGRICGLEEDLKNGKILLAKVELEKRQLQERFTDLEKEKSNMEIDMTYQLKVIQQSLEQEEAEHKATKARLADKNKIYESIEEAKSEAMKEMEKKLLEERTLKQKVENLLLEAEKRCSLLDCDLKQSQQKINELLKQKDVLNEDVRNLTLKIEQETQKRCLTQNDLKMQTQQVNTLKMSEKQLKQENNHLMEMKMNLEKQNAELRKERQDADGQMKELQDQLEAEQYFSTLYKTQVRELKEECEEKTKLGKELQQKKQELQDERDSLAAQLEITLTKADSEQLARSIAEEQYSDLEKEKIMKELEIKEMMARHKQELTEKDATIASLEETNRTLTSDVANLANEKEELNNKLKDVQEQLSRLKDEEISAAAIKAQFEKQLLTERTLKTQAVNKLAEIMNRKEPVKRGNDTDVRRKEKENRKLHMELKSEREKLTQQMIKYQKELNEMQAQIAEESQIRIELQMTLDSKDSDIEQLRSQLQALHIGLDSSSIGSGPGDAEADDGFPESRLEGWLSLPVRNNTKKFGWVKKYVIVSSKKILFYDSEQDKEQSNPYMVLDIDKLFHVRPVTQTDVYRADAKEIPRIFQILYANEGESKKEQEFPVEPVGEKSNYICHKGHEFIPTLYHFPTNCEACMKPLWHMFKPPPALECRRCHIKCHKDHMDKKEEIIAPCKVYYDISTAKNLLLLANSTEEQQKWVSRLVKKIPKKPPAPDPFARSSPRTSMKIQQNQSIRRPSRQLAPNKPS
Chain of Ribosomal protein S6 kinase alpha-3 (Homo sapiens) (P51812 whole entry): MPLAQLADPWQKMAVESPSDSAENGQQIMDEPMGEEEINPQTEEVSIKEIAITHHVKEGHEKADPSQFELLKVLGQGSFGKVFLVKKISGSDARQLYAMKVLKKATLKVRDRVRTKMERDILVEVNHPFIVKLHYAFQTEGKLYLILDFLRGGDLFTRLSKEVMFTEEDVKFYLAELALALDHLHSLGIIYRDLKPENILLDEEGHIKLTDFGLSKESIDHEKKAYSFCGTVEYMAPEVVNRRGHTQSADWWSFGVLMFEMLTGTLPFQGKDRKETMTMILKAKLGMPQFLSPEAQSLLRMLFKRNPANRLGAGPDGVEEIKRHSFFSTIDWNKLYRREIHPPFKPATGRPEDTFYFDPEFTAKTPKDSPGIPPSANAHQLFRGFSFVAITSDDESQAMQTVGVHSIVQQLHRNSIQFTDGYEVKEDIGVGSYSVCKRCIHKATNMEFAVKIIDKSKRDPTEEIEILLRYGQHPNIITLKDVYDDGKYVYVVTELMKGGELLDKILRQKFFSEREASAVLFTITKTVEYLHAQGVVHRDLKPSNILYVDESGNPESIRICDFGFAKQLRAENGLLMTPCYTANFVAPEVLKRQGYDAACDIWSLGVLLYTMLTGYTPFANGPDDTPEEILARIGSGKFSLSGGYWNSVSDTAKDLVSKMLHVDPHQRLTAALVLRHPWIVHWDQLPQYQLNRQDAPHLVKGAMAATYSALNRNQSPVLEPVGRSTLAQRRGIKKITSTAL
Chain of Ribosomal protein S6 kinase alpha-2 (Homo sapiens) (Q15349 whole entry): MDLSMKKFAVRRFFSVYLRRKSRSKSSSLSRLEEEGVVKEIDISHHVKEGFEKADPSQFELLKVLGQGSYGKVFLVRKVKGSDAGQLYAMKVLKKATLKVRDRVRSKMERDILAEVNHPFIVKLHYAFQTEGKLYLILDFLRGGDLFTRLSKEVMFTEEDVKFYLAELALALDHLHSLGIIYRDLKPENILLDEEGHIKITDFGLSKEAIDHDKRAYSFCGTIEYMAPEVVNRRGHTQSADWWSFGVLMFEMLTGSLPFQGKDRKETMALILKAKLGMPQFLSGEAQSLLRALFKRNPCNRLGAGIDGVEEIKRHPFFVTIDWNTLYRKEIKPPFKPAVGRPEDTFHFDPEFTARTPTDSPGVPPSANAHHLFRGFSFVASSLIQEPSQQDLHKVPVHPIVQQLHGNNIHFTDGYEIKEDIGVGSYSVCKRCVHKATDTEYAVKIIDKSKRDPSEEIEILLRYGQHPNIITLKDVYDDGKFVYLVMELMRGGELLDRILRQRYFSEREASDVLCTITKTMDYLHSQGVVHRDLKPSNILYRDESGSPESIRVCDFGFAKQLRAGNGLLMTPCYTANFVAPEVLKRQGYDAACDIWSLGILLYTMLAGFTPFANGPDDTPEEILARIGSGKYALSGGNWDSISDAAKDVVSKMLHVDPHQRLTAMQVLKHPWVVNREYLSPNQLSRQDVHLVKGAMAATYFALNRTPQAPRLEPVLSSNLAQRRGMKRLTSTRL
Chain of Ribosomal protein S6 kinase alpha-1 (Homo sapiens) (Q15418 whole entry): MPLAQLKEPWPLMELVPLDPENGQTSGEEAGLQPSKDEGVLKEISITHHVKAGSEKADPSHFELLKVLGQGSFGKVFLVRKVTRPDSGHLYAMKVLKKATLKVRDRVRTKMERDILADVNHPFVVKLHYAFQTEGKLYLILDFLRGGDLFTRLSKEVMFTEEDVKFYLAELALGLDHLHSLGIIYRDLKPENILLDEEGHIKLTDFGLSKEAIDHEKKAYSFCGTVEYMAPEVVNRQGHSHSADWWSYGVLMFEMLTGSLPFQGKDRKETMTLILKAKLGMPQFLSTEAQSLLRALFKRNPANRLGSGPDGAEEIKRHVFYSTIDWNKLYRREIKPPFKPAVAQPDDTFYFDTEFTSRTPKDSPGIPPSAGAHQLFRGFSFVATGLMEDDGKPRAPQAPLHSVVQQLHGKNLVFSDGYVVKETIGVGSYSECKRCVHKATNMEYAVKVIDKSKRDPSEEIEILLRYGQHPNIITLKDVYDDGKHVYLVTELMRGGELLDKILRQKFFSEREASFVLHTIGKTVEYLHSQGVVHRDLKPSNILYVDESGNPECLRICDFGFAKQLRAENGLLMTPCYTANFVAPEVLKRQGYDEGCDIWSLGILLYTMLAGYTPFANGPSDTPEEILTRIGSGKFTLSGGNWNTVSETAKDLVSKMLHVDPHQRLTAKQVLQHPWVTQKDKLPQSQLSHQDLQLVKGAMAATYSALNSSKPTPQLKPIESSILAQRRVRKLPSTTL

Compound | inhibition [1] [%] | inhibition [2] [%] | inhibition [3] [%] | inhibition [4] [%] | inhibition [5] [%] | inhibition [6] [%] | inhibition [7] [%] | inhibition [8] [%] | inhibition [9] [%] | inhibition [10] [%]
N#Cc1cccc(Nc2nccc(-c3cnn4ncccc34)n2)c1 | 5.33 | 3.28 | 12.4 | 2.54 | 7.07 | 0.17 | 4.03 | 2.01 | 4.16 | 1.51
Cc1ccc(NC(=O)CC2CC2)cc1-c1ccc(C(=O)NCC2CC2)cc1 | 2.07 | 3.27 | 5.25 | 1.91 | 2.35 | 0.73 | 1.14 | 1.88 | 2.04 | 1.16
Oc1cccc(-c2nc(-c3ccccc3)[nH]c2-c2ccncc2)c1 | 1.51 | 3.56 | 6.34 | 2.58 | 3.62 | 1.36 | 2.76 | 1.27 | 3.22 | 2.27
COC(=O)c1cncc(/C=C/c2c(C)cc(O)cc2C)c1 | 1.27 | 3.8 | 5.21 | 2.26 | 4.95 | 1.3 | 2.62 | 2.03 | 2.47 | 1.66
CCS(=O)(=O)c1ccc(OC)c(Nc2nccc(N(C)c3ccc4c(C)n[nH]c4c3)n2)c1 | 2.51 | 2.12 | 4.04 | -0.57 | 3.78 | -0.28 | 0.94 | -0.47 | 1.56 | -1.99
Nc1nccc(-c2c(-c3ccc(F)cc3)nn3cc(C(F)(F)F)ccc23)n1 | -0.27 | -1.57 | 0.18 | 0.48 | 0.53 | -0.83 | -1.02 | 0.95 | 0.63 | -1.83
COc1ccc(-c2nn3ncccc3c2-c2ccnc(Nc3cccc(C(F)(F)F)c3)n2)cc1 | 0.6 | 2.74 | 1.41 | 1.07 | 2.11 | 1.27 | 1.97 | 1.64 | 2.11 | 0.81
Cc1ccc(Nc2ccnc(Nc3cccc(C(N)=O)c3)n2)cc1O | 5.78 | 4.11 | 13.6 | 2.41 | 3.62 | 1.82 | 2.23 | 1.81 | 3.37 | 2.28
c1ccc(Nc2ncc(-c3ccccc3)o2)cc1 | 2.73 | 4.11 | 2.92 | 2.02 | 2.37 | 0.46 | 0.02 | 3.77 | 3.41 | 2.12
Cc1ccc2c(-c3ccnc(Nc4cccc(C(F)(F)F)c4)n3)c(-c3ccccc3)nn2n1 | 3.58 | 3.31 | 3.33 | 0.52 | 2.33 | -0.67 | 0.59 | 3.58 | 3.98 | 0.82
CC(C)c1ccc2c(c1)NC(=O)/C2=N/Nc1ccc(S(N)(=O)=O)cc1 | -1.28 | -1.58 | -0.82 | 0.52 | 0.63 | -0.56 | 2.05 | 1 | 2.15 | -0.83
Nc1nccc(C#Cc2cncnc2Nc2ccc(OCc3cccc(F)c3)c(Cl)c2)n1 | 3.74 | 2.53 | 4.22 | 1.3 | 2.85 | 0.4 | 0.81 | 2.21 | 2.85 | 0.59
COc1cc2ncn(-c3cc(OCc4ccccc4S(C)(=O)=O)c(C#N)s3)c2cc1OC | 6.5 | 5.73 | 6.61 | 5.57 | 14 | 5.02 | 13.7 | 3.37 | 10.2 | 3.14
O=S(=O)(CCOCc1ccc(-c2ccc3ncnc(Nc4ccc(OCc5cccc(F)c5)c(Cl)c4)c3c2)o1)c1ccccc1 | 3.68 | 1.09 | 6.38 | -1.65 | 1.43 | -0.82 | 1.23 | -0.87 | 1.09 | -1.59
[O-][S+]1CCN(Cc2ccc(-c3ccc4ncnc(Nc5ccc(OCc6ccccc6)c(Cl)c5)c4c3)o2)CC1 | 1.73 | 0.05 | 0.91 | -1.27 | 0.75 | -1.03 | 0.82 | -1.2 | 0.54 | -1.76
NS(=O)(=O)c1ccc(N/N=C2\C(=O)Nc3ccc(Cl)cc32)cc1 | 2.29 | 3.76 | 10.6 | 1.95 | 4.81 | 1.84 | 3.95 | 1.83 | 2.94 | 0.98
COc1cc2ncnc(Nc3ccc(C)c(O)c3)c2cc1OC | 0.99 | 3.05 | 3.9 | 1.8 | 6.05 | 1.52 | 3.02 | 3.28 | 3.51 | 2.48
